Bioassay records as filed in PubChem.
This is one part of a sample in which hits are shown more often than they occur.
IDE exosite inh = exo-site inhibitors of human insulin-degrading enzyme; AID 1259349; z-score at 20 µM; actives 6.3% (n = 17,000); P14735; purified IDE, FL-6b probe fluorescence polarization; hits give low values;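 active = z-score of -3 or lower, meaning strong loss of probe binding signal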;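 also: His-tagged human IDE residues 42-1019 made in E. coli with 30 nM FL-6b probe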
* marks the source's active call; other numbers are inactive results.

SMILES | IDE exosite inh
CCCNC(=O)N1CC(=O)N2[C@H](C1)[C@H](c1ccc(-c3ccncc3)cc1)[C@@H]2CO | 3.2
CN1C(=O)c2cc(NC(=O)c3cnccn3)ccc2OC[C@H]2O[C@@H](CC(=O)N[C@@H]3CCN(Cc4ccccc4)C3)CC[C@@H]21 | -7*
O=C(Nc1cccc(F)c1)N1CCCCN2[C@@H](CO)[C@H](c3ccc(C#CC4CC4)cc3)[C@@H]2C1 | 2.7
Cc1noc(C)c1S(=O)(=O)Nc1ccc2c(c1)CC(=O)N([C@@H](C)CO)C[C@@H](C)[C@H](CN(C)Cc1ccc(Oc3ccccc3)cc1)O2 | -2.5
C/C=C/c1ccc([C@@H]2[C@H](CO)N(CCC(F)(F)F)C23CN(C(=O)CC2CC2)C3)cc1 | 0.082
COc1cccc(C#Cc2ccc([C@H]3[C@H]4CN(C(=O)C5CC5)CC(=O)N4[C@H]3CO)cc2)c1 | -7.3*
O=C(c1cccc(F)c1)N1CC(=O)N2[C@H](CO)[C@H](c3ccc(-c4cccnc4)cc3)[C@@H]2C1 | 3.1
O=C(NC1CCCCC1)N1CC(=O)N2[C@H](C1)[C@H](c1ccc(-c3ccccc3)cc1)[C@@H]2CO | -0.35
Cc1ccccc1-c1ccc(C2[C@H]3CNC[C@@H]2N3S(=O)(=O)c2cn(C)cn2)cc1 (some centres not stated) | -4.9*
CN(C)C(=O)c1ccc(-c2ccc([C@@H]3[C@@H](CO)N4CCCCN(CC5CC5)C[C@@H]34)cc2)cc1 | 4.3
CCC(=O)N1CCCCN2[C@H](CO)[C@H](c3ccc(C#Cc4cccnc4)cc3)[C@H]2C1 | -3.2*
COCC(=O)N1CC(=O)N2[C@H](CO)[C@@H](c3ccc(C#CC(C)C)cc3)[C@@H]2C1 | 0.04
CCN(C[C@@H]1[C@H](c2ccccc2)[C@H](CO)N1C(C)=O)C(=O)c1ccccn1 | 2.3
C[C@@H]1CCCCO[C@@H](CN(C)C(=O)Nc2cccc3ccccc23)[C@H](C)CN([C@@H](C)CO)C(=O)c2cc(NC(=O)CCC(F)(F)F)ccc2O1 | 1.1
COc1ccc(-c2ccc([C@@H]3[C@H](C#N)N(C(=O)c4cccnc4)[C@H]3CO)cc2)cc1 | -1.9
CCS(=O)(=O)N1CCCCN2[C@H](CO)[C@@H](c3ccc(C#Cc4ccccc4OC)cc3)[C@H]2C1 | -6.5*
CCC(=O)N1[C@H](CO)[C@H](c2ccc(C3=CCCC3)cc2)[C@H]1CNCC1CCCC1 | 0.52
CCC(=O)N[C@H]1CC[C@H](CC(=O)NCc2ccccc2F)O[C@H]1CO | 2.4
COc1ccc2c3c(n(C)c2c1)[C@H](CO)N(C(=O)Nc1ccc(F)cc1)CC31CN(S(=O)(=O)c2cn(C)cn2)C1 | 0.38
O=S(=O)(c1ccc(F)cc1)N1C[C@H]2[C@@H](c3ccccc31)[C@H](CO)N2Cc1ccccc1Cl | 3
O=C(c1ccc(F)cc1)N1CCCCN2[C@H](CO)[C@@H](c3ccc(/C=C/c4ccccc4)cc3)[C@H]2C1 | -2.3
CC(=O)N1[C@H](CO)[C@H](c2ccc(-c3ccccc3F)cc2)[C@@H]1CNC(C)C | -1.4
CN(C)C(=O)c1cccc(-c2ccc([C@H]3[C@H]4CN(S(C)(=O)=O)CCCCN4[C@H]3CO)cc2)c1 | 2.9
COc1cc(CN2CC3(CCN(C(=O)Nc4c(C)noc4C)CC3)c3c(n(C)c4cc(OC)ccc34)[C@@H]2CO)cc(OC)c1 | -3.4*
COCC(=O)N1CC(=O)N2[C@H](CO)[C@H](c3ccc(C#CCc4ccccc4)cc3)[C@H]2C1 | -2.9
SMILES | IDE exosite inh
COc1ccccc1-c1ccc([C@@H]2[C@@H](CO)N3CCCCN(C(=O)NC4CCCC4)C[C@@H]23)cc1 | -4.7*
CCCC#Cc1ccc([C@@H]2[C@@H](CO)N3C(=O)CN(C(=O)c4ccccn4)C[C@@H]23)cc1 | -0.34
O=C(Nc1ccccc1)N1CCCCN2[C@H](C1)[C@H](c1ccc(C#Cc3ccccc3)cc1)[C@@H]2CO | -0.69
OC[C@H]1[C@@H](c2ccc(-c3ccccc3F)cc2)[C@H]2CN(Cc3cccnc3)CCCCN21 | 2.5
CCc1csc(N2[C@@H](C#N)[C@H](c3ccc(-c4ccc(F)cc4)cc3)[C@@H]2CO)n1 | 4.8
N#C[C@@H]1[C@H](c2ccc(-c3ccccc3F)cc2)[C@H](CO)N1C(=O)C1CCC1 | 0.44
Cc1noc(C)c1NC(=O)N(C)C[C@@H]1OCc2ccccc2-c2c(n(C)c3ccccc23)C(=O)N([C@@H](C)CO)C[C@@H]1C | -2.7
COc1ccccc1-c1ccc([C@@H]2[C@@H](C#N)N(C(=O)C3CCOCC3)[C@H]2CO)cc1 | -9.8*
COc1cccc(-c2ccc([C@H]3[C@@H](CO)N4CCCCN(S(=O)(=O)c5cn(C)cn5)C[C@H]34)cc2)c1 | -3.9*
O=C(Nc1ccccc1)N1CC(=O)N2[C@H](C1)[C@H](c1ccc(C#CC3CC3)cc1)[C@@H]2CO | 3.4
COc1ccccc1C(=O)N1C[C@H]2[C@@H](c3ccccc31)[C@@H](CO)N2C(=O)Cc1ccccc1 | 3.6
O=C(c1cnccn1)N1CC(=O)N2[C@H](CO)[C@@H](c3ccc(C#CCc4ccccc4)cc3)[C@H]2C1 | -2.4
CS(=O)(=O)N1CCCCN2[C@H](CO)[C@@H](c3ccc(C#Cc4ccccn4)cc3)[C@H]2C1 | -1.8
COc1cccc(NC(=O)N2CC(=O)N3[C@H](CO)[C@H](c4ccc(C#CC5CCCCC5)cc4)[C@@H]3C2)c1 | 3.8
O=C(c1ccccc1)N1CC(=O)N2[C@@H](CO)[C@@H](c3ccc(C#Cc4ccccc4)cc3)[C@@H]2C1 | -9.1*
CCCC#Cc1ccc([C@@H]2[C@H](CO)N3CCCCN(CC4CC4)C[C@@H]23)cc1 | 4.1
CCS(=O)(=O)N1CC2(C1)[C@@H](c1ccccc1)[C@H](CO)N2Cc1ccc(F)cc1 | -1
Cc1ccccc1-c1ccc([C@H]2[C@@H](CO)N3CCCCN(Cc4cccnc4)C[C@H]23)cc1 | -11*
O=S(=O)(c1ccccc1)N1CCCCN2[C@@H](CO)[C@@H](c3ccc(C#Cc4ccccc4)cc3)[C@@H]2C1 | -5.9*
CCCNC(=O)N1CC(=O)N2[C@H](CO)[C@@H](c3ccc(-c4ccc(F)cc4)cc3)[C@@H]2C1 | 0.15
COCC(=O)Nc1ccc2c(c1)[C@@H]1C[C@@H](CC(=O)N[C@H](C)c3ccccc3)O[C@@H](CO)[C@@H]1O2 | 0.93
O=C(C[C@@H]1C[C@H]2c3cc(NC(=O)Nc4ccccc4)ccc3O[C@H]2[C@@H](CO)O1)NCc1ccccc1 | 0
COc1ccc(C#Cc2ccc([C@@H]3[C@H]4CN(S(=O)(=O)c5ccccc5)CCCCN4[C@H]3CO)cc2)cc1 | -0.32
COCC(=O)N1CC(=O)N2[C@@H](CO)[C@@H](c3ccc(C#CC4CCCCC4)cc3)[C@@H]2C1 | 1.7
CC(=O)NC[C@@H]1[C@@H](c2ccc(C3=CCCCC3)cc2)[C@@H](CO)N1C(=O)C1CC1 | 5.2
SMILES | IDE exosite inh
Cc1ccccc1-c1ccc([C@@H]2[C@H](CO)N3CCCCN(C(=O)Nc4ccc(F)cc4)C[C@@H]23)cc1 | -11*
C[C@H](CO)N1C[C@H](C)[C@H](CN(C)C(=O)Nc2ccc3c(c2)OCO3)OCCCC[C@H](C)Oc2ccc(NS(=O)(=O)c3ccc(F)cc3)cc2C1=O | -0.13
COCC#Cc1ccc([C@H]2[C@@H](CO)N3CCCCN(S(=O)(=O)c4ccccc4F)C[C@@H]23)cc1 | 1.8
CO[C@@H]1CN(C)C(=O)c2cc(NC(C)=O)ccc2OC[C@@H](C)N(Cc2ccncc2)C[C@H]1C | -0.2
O=C(c1cccnc1)N1CCCCN2[C@@H](CO)[C@@H](c3ccc(C#Cc4cccnc4)cc3)[C@@H]2C1 | 0.38
CCC(=O)N1[C@H](CO)[C@H](c2ccccc2-c2ccccc2)[C@@H]1C#N | 0.78
COc1ccc(-c2ccc([C@@H]3[C@H]4CN(C(=O)NC(C)C)CCCCN4[C@H]3CO)cc2)cc1 | -6.6*
OC[C@H]1[C@@H](c2ccc(C#CC3CCCC3)cc2)[C@@H]2CN(CCC(F)(F)F)CCCCN12 | 3.8
